In assay [1] the test system is PRMT1 (protein arginine N-methyltransferase 1). Put plainly: small molecules binding arginine methyltransferase PRMT1 – biochemical, small-molecule microarray, 635 nm fluorescence, primary screen (AID 1088).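 Note: binding of Prmt1 protein to compounds spotted on small-molecule microarray slides.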 To be noted: higher = more signal.
The nature of assay [2]: growth effects on S. cerevisiae YJM789 – YJM789 clinical isolate, OD600, 24 h, basal, primary screen (AID 1089).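 Note: growth of clinical yeast isolate S. cerevisiae YJM 789 seeded 1000 cells per well; test concentration not given here.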 Particulars: higher = more signal, called active from +8 up or from −8 down.
Assay [3] can be described thus: S. pombe growth modifiers, basal conditions – strain 972, OD600, 24 h, no modulator, primary screen (AID 1090).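 Note: basal condition with compound alone and no growth modifier present; test concentration not given here.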 To be noted: S. pombe 972 growth, higher = more signal, called active from +8 up or from −8 down.
Assay [4] in a line: budding yeast growth modifiers under rapamycin – strain BY4716, OD600, 96 h, primary screen (AID 1091). Note: test concentration not given here. Particulars: S. cerevisiae BY4716 + rapamycin, higher = more signal, called active from +8 up or from −8 down.
Assay [5] addresses Torsin-1A-interacting protein 2 (Homo sapiens) (UniProt Q8NFQ8). In words: small molecules binding lysate-expressed LULL1 – cell lysate, human LULL1 lysate, 635/667 nm fluorescence, primary screen (AID 1092).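 Note: probe is lysate of COS7 cells overexpressing human LULL1; score merges per-feature 667 nm fluorescence with signal-to-noise.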 To be noted: small-molecule microarray, hLULL1 lysate binding, 635 nm fluorescence; higher = more signal.
A short description of assay [6]: optical density change of DRC41 E. coli – strain DRC41, OD650, 24 h, E. coli filamentation project, primary screen (AID 1093).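 Note: MC1000 strain lacking acrAB efflux and sulA so SOS filamentation is blocked; test concentration not given here.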 To be noted: E. coli DRC41 growth, higher = more signal, called active from +8 up or from −8 down.
The nature of assay [7]: probe aLefty2 binding to arrayed compounds – biochemical, biotinylated probe, 635/667 nm fluorescence, primary screen (AID 1094).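 Note: score merges spot fluorescence near 667 nm with spot signal-to-noise ratio.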 To be noted: small-molecule microarray, higher = more signal.
Assay [8] has as its system Noggin (protein binding on small-molecule microarray). Put plainly: small molecules binding Noggin protein – biochemical, 635/667 nm fluorescence, primary screen (AID 1095).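 Note: score merges 667 nm feature fluorescence with signal to noise over triplicate slides.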 To be noted: 635 nm fluorescence, higher = more signal.
Assay [9] addresses Neurogenic locus notch homolog protein 3 (Homo sapiens) (UniProt Q9UM47). Put plainly: small molecules binding NOTCH3 protein – biochemical, 635/667 nm fluorescence, primary screen (AID 1096). Particulars: small-molecule microarray, 635 nm fluorescence, higher = more signal.
Assay [10] in a line: probe aEGFR binding to arrayed compounds – biochemical, biotinylated probe, 635/667 nm fluorescence, primary screen (AID 1097).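 Note: probe is a biotinylated anti-EGFR antibody binding compounds printed on slides; score combines fluorescence near 667 nm and signal to noise of each spot.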 To be noted: small-molecule microarray, higher = more signal.
Assay [11] has as its system Plasmodium falciparum Sir2 (PF13_0152, Sir2A). In words: Plasmodium falciparum Sir2A binding compounds – biochemical, small-molecule microarray, 635 nm fluorescence, primary screen (AID 1098).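 Note: score merges spot fluorescence intensity with its signal-to-noise ratio.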 To be noted: fluorescence 635 nm, higher = more signal.
Assay [12] is described as follows: probe aDKK1 binding to arrayed compounds – biochemical, biotinylated probe, 635/667 nm fluorescence, primary screen (AID 1099).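 Note: score merges 667nm spot fluorescence with signal to noise across triplicate slides; reference of the scale not given here.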 To be noted: small-molecule microarray, higher = more signal.
The nature of assay [13]: probe aCHRDL2 binding to arrayed compounds – biochemical, biotinylated probe, 635/667 nm fluorescence, primary screen (AID 1100). Particulars: small-molecule microarray, higher = more signal.
Assay [14] can be described thus: change in splice reporter luminescence, either direction, cell-based, HEK293, spliceosome inhibition project, primary screen (AID 1101).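 Note: HEK293 cells carrying a splicing-competent luciferase reporter gene; test concentration not given here.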 Particulars: HEK293 splicing luciferase reporter, 24 h, higher = more signal, called active from +8 up or from −8 down.
For assay [15], the target named is Fibroblast growth factor 10 (Homo sapiens) (UniProt O15520). Put plainly: compounds binding fibroblast growth factor 10 – biochemical, small-molecule microarray, 635 nm fluorescence, primary screen (AID 1102). To be noted: FGF10 binding, fluorescence 635 nm, higher = more signal.
Assay [16] relates to glycogen synthase kinase-3 (GSK3A per assay name; protocol says GSK3B). In words: compounds binding glycogen synthase kinase-3 – biochemical, small-molecule microarray, 635 nm fluorescence, GSK3A, primary screen (AID 1103). Note: the record names both GSK3A and GSK3B. Particulars: fluorescence 635 nm, higher = more signal.
Assay [17] addresses Epidermal growth factor receptor (Homo sapiens) (UniProt P00533). Put plainly: compounds binding epidermal growth factor receptor – biochemical, small-molecule microarray, 635 nm fluorescence, primary screen (AID 1104).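 Note: score merges 667 nm emission intensity with spot signal to noise over triplicate slides.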 Particulars: EGFR binding, higher = more signal.
The target in assay [18] is Follistatin-related protein 3 (Homo sapiens) (UniProt O95633). Put plainly: compounds binding follistatin-related protein 3 – biochemical, small-molecule microarray, 635 nm fluorescence, primary screen (AID 1105).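 Note: score merges emission near 667 nm and signal to noise per printed spot across three slides.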 Particulars: FSTL3 binding, higher = more signal.
For assay [19], the target named is Dickkopf-related protein 1 (Homo sapiens) (UniProt O94907). In words: small molecules binding DKK1 protein – biochemical, small-molecule microarray, 635 nm fluorescence scan, primary screen (AID 1106).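 Note: score merges emission near 667 nm with signal to noise over three replicate slides.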 To be noted: higher = more signal.
Assay [20] relates to Inhibin beta A chain (activin A). Put plainly: small molecules binding activin A – biochemical, small-molecule microarray, 635 nm fluorescence scan, primary screen (AID 1107).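 Note: mouse activin A protein probed at 4.33 µg/mL on printed slides; score merges bound-protein fluorescence near 667 nm with spot signal-to-noise.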 To be noted: INHBA, higher = more signal.

Active and inactive are the calls of the source.

Sequence of Neurogenic locus notch homolog protein 3 (Homo sapiens) (Q9UM47 whole entry, looked up): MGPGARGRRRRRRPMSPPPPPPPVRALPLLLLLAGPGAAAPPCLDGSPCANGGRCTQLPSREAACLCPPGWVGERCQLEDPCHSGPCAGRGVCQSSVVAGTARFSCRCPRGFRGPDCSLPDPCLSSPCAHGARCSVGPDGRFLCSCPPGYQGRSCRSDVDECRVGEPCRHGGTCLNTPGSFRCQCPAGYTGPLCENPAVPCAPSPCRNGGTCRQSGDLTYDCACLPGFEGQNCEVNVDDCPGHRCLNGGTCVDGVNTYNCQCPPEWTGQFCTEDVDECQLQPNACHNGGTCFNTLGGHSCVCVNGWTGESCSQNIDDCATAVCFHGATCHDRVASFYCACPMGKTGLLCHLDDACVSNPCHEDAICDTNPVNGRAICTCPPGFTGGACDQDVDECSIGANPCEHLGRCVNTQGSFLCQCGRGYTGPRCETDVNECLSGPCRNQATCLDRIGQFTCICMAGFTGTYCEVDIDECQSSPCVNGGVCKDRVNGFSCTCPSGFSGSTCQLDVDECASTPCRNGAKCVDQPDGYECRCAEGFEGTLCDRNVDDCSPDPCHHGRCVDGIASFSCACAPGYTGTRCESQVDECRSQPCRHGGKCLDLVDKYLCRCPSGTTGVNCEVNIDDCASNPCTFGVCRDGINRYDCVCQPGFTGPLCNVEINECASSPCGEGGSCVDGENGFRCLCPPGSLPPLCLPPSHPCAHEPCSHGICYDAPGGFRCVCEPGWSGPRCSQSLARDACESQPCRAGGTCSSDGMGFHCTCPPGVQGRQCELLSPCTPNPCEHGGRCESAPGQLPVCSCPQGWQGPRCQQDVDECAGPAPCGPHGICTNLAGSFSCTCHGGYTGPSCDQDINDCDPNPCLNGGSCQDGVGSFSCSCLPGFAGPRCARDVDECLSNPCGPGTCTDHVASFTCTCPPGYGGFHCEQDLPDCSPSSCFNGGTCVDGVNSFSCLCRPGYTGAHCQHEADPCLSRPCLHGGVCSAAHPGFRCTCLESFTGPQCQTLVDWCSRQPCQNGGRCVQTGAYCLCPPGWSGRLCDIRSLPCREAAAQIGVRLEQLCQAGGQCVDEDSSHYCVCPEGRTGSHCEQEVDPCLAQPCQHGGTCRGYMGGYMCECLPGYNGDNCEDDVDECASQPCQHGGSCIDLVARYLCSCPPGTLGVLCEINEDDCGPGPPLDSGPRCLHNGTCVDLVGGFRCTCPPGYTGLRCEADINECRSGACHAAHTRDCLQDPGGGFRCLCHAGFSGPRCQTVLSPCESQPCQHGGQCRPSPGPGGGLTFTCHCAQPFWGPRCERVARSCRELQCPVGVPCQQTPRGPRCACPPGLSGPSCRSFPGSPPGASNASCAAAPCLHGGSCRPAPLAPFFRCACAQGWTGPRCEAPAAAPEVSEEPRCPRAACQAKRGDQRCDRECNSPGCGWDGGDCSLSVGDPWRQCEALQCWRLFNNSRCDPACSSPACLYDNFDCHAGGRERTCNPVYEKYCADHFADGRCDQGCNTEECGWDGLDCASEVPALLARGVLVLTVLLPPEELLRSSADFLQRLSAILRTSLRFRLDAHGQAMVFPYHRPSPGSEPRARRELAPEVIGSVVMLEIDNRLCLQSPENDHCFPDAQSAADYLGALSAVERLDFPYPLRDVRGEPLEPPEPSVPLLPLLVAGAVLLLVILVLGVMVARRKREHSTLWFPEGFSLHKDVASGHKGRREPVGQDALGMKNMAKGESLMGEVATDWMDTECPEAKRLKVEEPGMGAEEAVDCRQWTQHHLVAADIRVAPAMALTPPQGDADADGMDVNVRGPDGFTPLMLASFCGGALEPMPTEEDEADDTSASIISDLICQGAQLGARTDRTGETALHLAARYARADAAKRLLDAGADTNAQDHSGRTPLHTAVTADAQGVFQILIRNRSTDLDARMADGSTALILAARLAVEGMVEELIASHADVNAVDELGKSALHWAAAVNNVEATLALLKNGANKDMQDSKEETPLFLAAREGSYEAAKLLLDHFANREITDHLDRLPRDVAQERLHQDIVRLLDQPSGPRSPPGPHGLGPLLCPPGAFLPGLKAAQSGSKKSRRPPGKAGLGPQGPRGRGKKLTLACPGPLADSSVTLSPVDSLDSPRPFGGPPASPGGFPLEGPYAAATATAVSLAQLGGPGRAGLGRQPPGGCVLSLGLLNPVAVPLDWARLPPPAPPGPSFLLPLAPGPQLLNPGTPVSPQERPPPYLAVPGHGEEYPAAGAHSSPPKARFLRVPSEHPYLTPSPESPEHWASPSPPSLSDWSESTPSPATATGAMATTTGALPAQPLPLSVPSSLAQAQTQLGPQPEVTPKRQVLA
Sequence of Follistatin-related protein 3 (Homo sapiens) (O95633 whole entry, looked up): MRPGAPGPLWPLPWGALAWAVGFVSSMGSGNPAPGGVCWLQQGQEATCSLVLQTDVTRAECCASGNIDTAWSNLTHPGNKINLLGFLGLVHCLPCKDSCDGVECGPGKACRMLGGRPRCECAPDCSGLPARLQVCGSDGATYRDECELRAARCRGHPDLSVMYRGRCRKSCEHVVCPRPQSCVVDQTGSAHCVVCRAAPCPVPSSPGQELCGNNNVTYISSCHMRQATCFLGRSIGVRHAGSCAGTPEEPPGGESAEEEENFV
Sequence of Epidermal growth factor receptor (Homo sapiens) (P00533 whole entry, looked up): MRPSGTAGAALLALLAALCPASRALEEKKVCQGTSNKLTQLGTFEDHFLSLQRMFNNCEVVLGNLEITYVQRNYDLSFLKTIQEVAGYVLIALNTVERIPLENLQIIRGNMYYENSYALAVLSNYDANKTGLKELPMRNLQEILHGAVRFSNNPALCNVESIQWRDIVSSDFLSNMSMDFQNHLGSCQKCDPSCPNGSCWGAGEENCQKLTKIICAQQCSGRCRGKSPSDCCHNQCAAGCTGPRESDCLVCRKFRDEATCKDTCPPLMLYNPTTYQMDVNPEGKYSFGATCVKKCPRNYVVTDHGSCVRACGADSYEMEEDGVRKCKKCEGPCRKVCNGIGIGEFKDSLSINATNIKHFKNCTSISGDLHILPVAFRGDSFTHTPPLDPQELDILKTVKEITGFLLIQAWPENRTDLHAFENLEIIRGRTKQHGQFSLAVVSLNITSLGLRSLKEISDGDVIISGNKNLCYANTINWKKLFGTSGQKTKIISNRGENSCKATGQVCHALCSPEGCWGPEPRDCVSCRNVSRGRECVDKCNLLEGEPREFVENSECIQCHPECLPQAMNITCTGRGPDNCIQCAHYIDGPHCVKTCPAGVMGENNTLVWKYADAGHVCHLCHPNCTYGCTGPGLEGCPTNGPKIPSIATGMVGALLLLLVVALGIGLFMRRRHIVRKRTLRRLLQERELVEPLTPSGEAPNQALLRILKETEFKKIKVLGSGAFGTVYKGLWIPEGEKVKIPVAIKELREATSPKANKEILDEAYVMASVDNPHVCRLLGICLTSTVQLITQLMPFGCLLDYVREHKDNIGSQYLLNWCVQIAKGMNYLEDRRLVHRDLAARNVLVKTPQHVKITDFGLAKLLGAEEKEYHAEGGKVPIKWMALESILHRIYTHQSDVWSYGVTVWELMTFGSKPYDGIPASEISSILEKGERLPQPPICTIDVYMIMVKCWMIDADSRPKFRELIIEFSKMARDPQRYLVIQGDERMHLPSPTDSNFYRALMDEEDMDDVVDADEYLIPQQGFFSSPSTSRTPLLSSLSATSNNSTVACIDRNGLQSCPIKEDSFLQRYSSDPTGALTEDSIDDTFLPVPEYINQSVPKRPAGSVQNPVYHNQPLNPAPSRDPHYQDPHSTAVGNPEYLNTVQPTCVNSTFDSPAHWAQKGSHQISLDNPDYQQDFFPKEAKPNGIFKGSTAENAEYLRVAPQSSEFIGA
Sequence of Fibroblast growth factor 10 (Homo sapiens) (O15520 whole entry, looked up): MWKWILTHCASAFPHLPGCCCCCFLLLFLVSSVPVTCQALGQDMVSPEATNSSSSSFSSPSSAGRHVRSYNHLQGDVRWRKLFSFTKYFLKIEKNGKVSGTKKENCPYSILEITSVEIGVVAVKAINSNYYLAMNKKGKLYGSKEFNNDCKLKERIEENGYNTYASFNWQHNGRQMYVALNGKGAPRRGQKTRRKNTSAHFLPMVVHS
Sequence of Dickkopf-related protein 1 (Homo sapiens) (O94907 whole entry, looked up): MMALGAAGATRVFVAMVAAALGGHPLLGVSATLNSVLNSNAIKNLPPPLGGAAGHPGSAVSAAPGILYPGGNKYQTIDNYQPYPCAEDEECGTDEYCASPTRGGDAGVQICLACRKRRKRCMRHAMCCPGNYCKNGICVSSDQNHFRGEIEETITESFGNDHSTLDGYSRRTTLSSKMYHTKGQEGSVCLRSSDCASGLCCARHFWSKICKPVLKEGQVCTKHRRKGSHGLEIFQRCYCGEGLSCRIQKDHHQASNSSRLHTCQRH
Sequence of Torsin-1A-interacting protein 2 (Homo sapiens) (Q8NFQ8 whole entry, looked up): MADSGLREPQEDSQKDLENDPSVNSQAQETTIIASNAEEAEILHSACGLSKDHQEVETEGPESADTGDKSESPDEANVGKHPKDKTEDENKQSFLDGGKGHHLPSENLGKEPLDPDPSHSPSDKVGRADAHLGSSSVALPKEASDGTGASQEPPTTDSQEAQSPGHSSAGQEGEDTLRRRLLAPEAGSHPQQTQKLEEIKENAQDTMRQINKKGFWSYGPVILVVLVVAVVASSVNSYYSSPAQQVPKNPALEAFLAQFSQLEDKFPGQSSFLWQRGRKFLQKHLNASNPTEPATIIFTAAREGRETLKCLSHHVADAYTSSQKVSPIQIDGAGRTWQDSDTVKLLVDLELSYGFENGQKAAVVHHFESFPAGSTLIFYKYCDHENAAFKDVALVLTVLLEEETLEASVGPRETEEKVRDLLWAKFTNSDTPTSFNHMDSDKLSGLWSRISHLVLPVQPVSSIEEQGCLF

Regarding `CSCC[C@@H]1NC(=O)CC=C[C@@H](C)COC(=O)[C@@H](C)COC1=O`, the composite z-score in assay [1] is 1.21; in assay [5], 0.0424; in [7] it was -0.103; in assay [8], 0.882; in assay [9], -0.142; in assay [10], -0.197. The composite z-score in assay [11] is -0.0958; in assay [12], -0.417; in [13], -0.816; in [15] it was -0.0586; in [16] it was 0.812; in assay [17], 0.0541. Also, the composite z-score is -0.149 in assay [18], -0.18 in [19] and 0.705 in assay [20]. Moreover, the z-score in assay [2] is 0.506 (inactive); in [3] it was -0.463 (inactive); in assay [4], -0.318 (inactive); in [6], 0.59 (inactive); in assay [14] it was -0.0857 (inactive).

Turning to `COc1ccc(O[C@@H]2[C@H](O)CO[C@@H]2C=Cc2ccccc2)cc1`, the composite z-score in assay [1] was 0.123; in assay [5], 0.11; in [7] it was -0.238; in assay [8] it was 0.135; in [9] it was 0.0877; in assay [10], -0.163. For the same compound, the composite z-score in [11] is 0.638; in assay [12], -0.228; in [13], -0.256; in [15], -0.0055; in assay [16] it was -0.0208; in assay [17], -0.169. Moreover, the values for the composite z-score in assay [18], in assay [19] and in assay [20] were 0.367, 0.148 and 0.448, respectively. In addition, the z-score in assay [2] is -0.565 (inactive); in [3], -1.51 (inactive); in assay [4], 0.0945 (inactive); in assay [6], 0.0038 (inactive); in assay [14] it was -1.63 (inactive).

Consider `CC(C)(C)N1C(=O)[C@H]2[C@H]3[C@H](O)[C@H](O)CC(=O)[C@@H]3CC[C@H]2C1=O`, for which the composite z-score in assay [1] was 0.33; in assay [5] it was -0.26; in [7], -0.204; in assay [8], 0.562; in [9], 0.373; in [10], -0.147. The composite z-score was 0.369 in [11]; -0.227 in assay [12]; -0.658 in assay [13]; 0.639 in [15]; 0.239 in assay [16]; 0.479 in assay [17]. Further, the composite z-score in [18] turned out to be 0.265; in [19], 0.711; in [20], 0.156. Also, the z-score in [2] is -0.128 (inactive); in assay [3], -0.509 (inactive); in [4], -0.0675 (inactive); in assay [6] it was -0.561 (inactive); in [14], 0.343 (inactive).

As to `COc1ccc(O[C@H]2C=C[C@@H](c3ccccc3)O[C@@H]2CON=C2[C@H]3CCn4c(=O)n(-c5ccccc5)c(=O)n4[C@H]3[C@H](O)[C@@H]3O[C@H]23)cc1`, the composite z-score was 1.3 in [1]; 0.86 in assay [5]; -0.206 in [7]; 0.437 in assay [8]; 0.863 in assay [9]; 0.0009 in [10]. For the same compound, the composite z-score is 0.393 in assay [11]; 0.214 in assay [12]; -0.224 in [13]; 0.464 in assay [15]; 0.417 in assay [16]; 0.318 in assay [17]. Also, the composite z-score in [18] stood at 0.584; in assay [19], 0.288; in assay [20], 0.338. Moreover, the z-score is -0.417 (inactive) in [2]; 0.444 (inactive) in assay [3]; 0.661 (inactive) in assay [4]; -0.745 (inactive) in [6]; 1.09 (inactive) in assay [14].

On to `CCOC(=O)[C@H](CC(C)C)NC(=O)CCC1CC(OC(=O)NCc2cccc3ccccc23)CC2(CCCC(COC(=O)NCc3cccc(C(F)(F)F)c3)O2)O1` (stereo not given in full), for which the composite z-score is 0.221 in assay [1]; 0.135 in assay [5]; -0.251 in assay [7]; 0.582 in assay [8]; 0.359 in [9]; -0.137 in assay [10]. Besides, the composite z-score in assay [11] was 0.0007; in assay [12] it was -0.167; in assay [13] it was -0.346; in [15], 0.475; in assay [16] it was 0.362; in assay [17], 0.508. Moreover, the composite z-score in assay [18] is 0.346; in assay [19], 0.491; in assay [20] it was -0.0188. Further, the z-score in assay [2] is 0.533 (inactive); in assay [3], 0.171 (inactive); in assay [4], 0.289 (inactive); in [6], 0.294 (inactive); in assay [14] it was -0.349 (inactive).

The values are drawn from PubChem BioAssay.
